KB-3-1 tox: KB-3-1 parental cell cytotoxicity; KB-3-1 viability, CellTiter-Glo ATP luminescence, 72 h; Potency, µM (series often up to 46.1 µM), usual class: cytotoxic; 400,000 tested, 1.4% active; AID 1347075; note: nearly all actives have a fitted effect of over 60% in size
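Cytotoxicity in the drug-sensitive parental line KB-3-1 was scored as loss of CellTiter-Glo luminescence following 72 h incubation with compound. Values come from curve fitting of normalized concentration-response data.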
ELG1 repair inh: blocks ELG1-dependent DNA repair in HEK293T cells; HEK293T ELG1-luciferase reporter, luminescence, 16 h; DNA damage induced by 5-fluorouridine; Potency, µM (highest dose often 46.1 µM), hits mostly inhibitors; 330,000 tested, 2.3% active; note: nearly all actives have a fitted effect of over 55% in size
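Luminescence from the luciferase reporter, measured 30 min after ONE-Glo reagent at room temperature, was the read-out. Beforehand, 2,000 cells per well were exposed for 16 hr at 37 °C to 5-fluorouridine together with compound or vehicle.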
SW480 rerep: inducers of DNA re-replication in SW480 colon cancer cells. SW480 DNA re-replication, Hoechst DNA content imaging, 48 h. Potency, µM (doses to about 46.1 µM), actives largely listed as activators. 340,000 tested, 1.8% active. AID 624297; note: nearly all actives have a fitted effect of over 55% in size
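SW480 cells exposed to compounds for 48 hr at 37 C, 5% CO2, then Hoechst-stained 40 min. Nuclear DNA content imaged by fluorescence scanning (405 nm excitation, 500-530 nm emission); re-replication scored as increased high-intensity nuclei.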
MCF10A rereplic: inducers of DNA re-replication in MCF 10A breast cells; MCF 10A DNA re-replication, Hoechst nuclear intensity, 48 h; Potency, µM (series often up to 46.1 µM), most hits filed as activators; 350,000 tested, 2.9% active; note: nearly all actives have a fitted effect of over 50% in size
KB-V1 cytotox: kills drug-selected multidrug resistant KB-V1 cells | KB-V1 MDR cells viability, CellTiter-Glo, 72 h | Potency, µM (doses to about 46.1 µM), usual class: cytotoxic | 400,000 tested, 3.4% active; note: nearly all actives have a fitted effect of over 60% in size
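Potencies derive from concentration-effect curves fitted to normalized luminescence (CellTiter-Glo) of KB-V1 cells treated for 72 h at 37 degrees C in phenol-red-free DMEM containing 10% FBS.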
Large screens that a line does not name were inactive; ! = a repeat was not active. Sampled rows, rich in hits. Any-hit rate of the full collection: about 8.2%. Calls come from the whole dose curve; as a rule, active = well fitted curve in the direction sought with a large enough effect; inconclusive = small, poorly fitted or top-dose-only effect, or another doubt; inactive = no such curve, though single readings can be large; an effect the other way counts as inactive or inconclusive.

O=C1N/C(=N\N=C\c2cccs2)SC1Cc1ccc(Cl)cc1Cl (stereo unspecified)	KB-3-1 tox 7.3µM, KB-V1 cytotox inconclusive
CC(C)CNC(=O)c1ccccc1N(Cc1ccccc1)S(C)(=O)=O	SW480 rerep 11.6µM
COc1cccc(N2CCN(C(=O)c3ccc(CS(=O)Cc4ccc(Cl)cc4)o3)CC2)c1 (stereo unspecified)	ELG1 repair inh 21µM, KB-V1 cytotox 16µM
O=C(Cc1ccsc1)NCC(=O)Nc1ccccc1Br	none
O=C(CC(SCc1ccco1)c1ccc(O)cc1)c1cccs1 (stereo unspecified)	KB-3-1 tox 21µM, ELG1 repair inh inconclusive, MCF10A rereplic inconclusive
COC(=O)C1=CN(Cc2ccc(OC)cc2)C=C(C(=O)OC)C1c1cc(OC)c(OC)c(OC)c1	MCF10A rereplic inconclusive
O=c1c2cc(Br)ccc2nc(-c2cccc(C(F)(F)F)c2)n1O	KB-3-1 tox 2.9µM, ELG1 repair inh inconclusive, MCF10A rereplic inconclusive, KB-V1 cytotox 2.3µM
COCCNC(=S)N1CCC(C(=O)c2ccc(Cl)cc2)CC1	none (no result: ELG1 repair inh, SW480 rerep, MCF10A rereplic)
CC1CC(C)CN(c2oc(-c3ccc(OCc4ccccc4Cl)cc3)nc2C#N)C1 (stereo unspecified)	KB-3-1 tox inconclusive (no result: ELG1 repair inh, SW480 rerep, MCF10A rereplic)
CCN=c1scc(C)n1/N=C/c1ccc(O)c(O)c1O	none
O=C1c2cccc3c(N4CCCCC4)ccc(c23)C(=O)N1c1ccccn1	none
Cc1ccc(NC(=O)CSc2ncc3c(n2)-c2ccccc2N(Cc2cccc(F)c2)S3(=O)=O)cc1F	KB-V1 cytotox inconclusive (no result: ELG1 repair inh, SW480 rerep, MCF10A rereplic)
O=C(CCNC(=O)c1ccco1)Nc1ccc(N2CCOCC2)cc1	none
Cc1cc(C)c(NC(=O)CSc2nc3ccc(NC(=O)CSc4nnnn4Cc4ccccc4)cc3s2)c(C)c1	KB-V1 cytotox 6.5µM (no result: ELG1 repair inh)
Cc1ccc(NC(=O)c2ccc(Cl)c(NC(=O)c3cccs3)c2)cc1	ELG1 repair inh inconclusive
O=C(N/N=C/c1ccc(N2CCOCC2)cc1)c1ccncc1	none
Clc1ccc2[nH]cc(-c3nnnn3-c3ccccc3)c2c1	KB-3-1 tox 18µM, KB-V1 cytotox 16µM
COc1cccc(CNc2nc3cc(-c4ccc(C(=O)N5CCN(C)CC5)cc4)sc3c(=O)n2C)c1	none (no result: ELG1 repair inh, SW480 rerep, MCF10A rereplic)
O=C(COc1cccc(NC(=O)c2cccc([N+](=O)[O-])c2)c1)c1ccc(Br)cc1	ELG1 repair inh 9.2µM
Cc1cc(-c2ccc(/C=N/n3cnnc3)o2)ccc1Cl	none
COc1cc(/C=C(\C#N)c2nc3ccccc3o2)ccc1O	ELG1 repair inh inconclusive, MCF10A rereplic 18µM
CCOc1ccccc1C(=O)Nc1ccccc1-c1ccccc1	KB-3-1 tox inconclusive, MCF10A rereplic 20.6µM, KB-V1 cytotox 14.6µM
CCCc1cc(NCCCN2CCOCC2)n2c(nc3ccccc32)c1C#N	ELG1 repair inh inconclusive, MCF10A rereplic 20.6µM
CC(C)CCn1cnc2c(oc3nc4c(cc32)CCCC4)c1=O	ELG1 repair inh inconclusive
CCCc1cc(NCCCCO)n2c(nc3ccccc32)c1C#N	ELG1 repair inh inconclusive, KB-V1 cytotox 23.1µM
O=C(NS(=O)(=O)c1ccc(NC(=O)C2CCCO2)cc1)c1ccccc1 (stereo unspecified)	none
O=C(NN=Cc1c(O)ccc2ccccc12)C1CC1	KB-3-1 tox inconclusive, SW480 rerep inconclusive, KB-V1 cytotox inconclusive (no result: ELG1 repair inh)
CSc1ccc(/C=C/C(=O)c2c(O)cc(C)oc2=O)cc1	KB-3-1 tox inconclusive, ELG1 repair inh inconclusive, SW480 rerep 18µM, MCF10A rereplic inconclusive
CCOC(=O)c1cnc(Nc2nc3ccccc3o2)nc1C	KB-3-1 tox 11µM, ELG1 repair inh inconclusive, SW480 rerep inconclusive
COc1ccc2c(c1)c(/C=C/c1cc[n+](C)cc1)cn2C	KB-3-1 tox 16.4µM, ELG1 repair inh inconclusive, KB-V1 cytotox inconclusive
CC1(C(=O)Nc2ccc(Cl)c(Cl)c2)CCN1Cc1ccccc1OC(F)F (stereo unspecified)	KB-3-1 tox inconclusive (no result: ELG1 repair inh, SW480 rerep, MCF10A rereplic)
CCOc1ccc(S(=O)(=O)Nc2nc3ccccc3nc2N2CCN(C)CC2)cc1	none
Cc1ccccc1-c1cc2nc(Oc3cccc(F)c3)n(C)c(=O)c2s1	KB-V1 cytotox inconclusive (no result: ELG1 repair inh, SW480 rerep, MCF10A rereplic)
CCOc1ccc(NC(=O)C[n+]2ccc(N(C)C)cc2)cc1	KB-3-1 tox 10µM
Cc1cccc(COC[C@H](Cc2ccccc2)N2CCN(C(=O)c3cccc(Cl)c3)CCC2=O)c1	KB-3-1 tox inconclusive, KB-V1 cytotox 18µM (no result: ELG1 repair inh, SW480 rerep, MCF10A rereplic)
CC(C)OC(=O)c1cc2c(ccn2-c2ccc(F)cc2)n1CC(=O)N1CCN(C(=O)c2ccco2)CC1	ELG1 repair inh 8.2µM
C=CCNC1=C2C[C@@H](C)C[C@H](OC)[C@H](O)[C@@H](C)/C=C(\C)[C@H](OC(N)=O)[C@@H](OC)/C=C\C=C(/C)C(=O)NC(=CC1=O)C2=O	MCF10A rereplic 0.067µM (no result: KB-3-1 tox, ELG1 repair inh, KB-V1 cytotox)
COc1ccc(NC(=O)N(C)[C@H]2C[C@H]3c4[nH]c5ccccc5c4CCN3C(=O)[C@H]2CO)cc1	none (no result: ELG1 repair inh, SW480 rerep, MCF10A rereplic)
COc1cc(CNc2ccc(N3CCN(C(C)=O)CC3)cc2)ccc1OCc1ccccc1	KB-3-1 tox inconclusive, KB-V1 cytotox 7.31µM
CCOC(=O)N1CCN(C(=O)C2CCCN(S(=O)(=O)c3ccc(C)cc3)C2)CC1 (stereo unspecified)	KB-V1 cytotox 3.7µM
O=C(Nc1ccc(F)c(F)c1)C1CCN(S(=O)(=O)c2cccs2)CC1	ELG1 repair inh inconclusive, KB-V1 cytotox 16.4µM
O=C(NCc1ccccn1)c1ccc(Cl)cc1Cl	ELG1 repair inh inconclusive, KB-V1 cytotox inconclusive
Cc1nn(C(C)(C)C)c(OC(=O)C2CCCC2)c1S(=O)(=O)c1ccccc1	KB-3-1 tox 21µM, MCF10A rereplic inconclusive, KB-V1 cytotox inconclusive
O=C(O)c1cc(N=Nc2c(O)ccc3ccccc23)cc(C(=O)O)c1	none
COc1ccc(-c2csc3ncnc(NCCN4CCOCC4)c23)cc1	KB-3-1 tox inconclusive, ELG1 repair inh 13µM, SW480 rerep inconclusive, MCF10A rereplic inconclusive, KB-V1 cytotox inconclusive
O=C(O)c1ccc(/C=N/Nc2ccc(C(F)(F)F)cn2)cc1	ELG1 repair inh inconclusive, SW480 rerep 5.8µM, MCF10A rereplic 12µM
Cc1cc(C)c2c(=O)n3c(nc2c1)C(C)NC(=O)c1cccnc1-3 (stereo unspecified)	none (no result: ELG1 repair inh, SW480 rerep, MCF10A rereplic)
